Measured values taken from the supplement of paper PMC10849652.
Targets with a hit are over-represented here; the source holds about 7,900 in all. About 0.6% of all pairs of compound and target were hits.

How the values were obtained:
Assay in all cases: log2 fold change, soluble protein after heating vs DMSO (PISA); higher = thermal stabilisation; K562 cells, 10 uM, 30 min; active = over 0.2 and 3.5 SD of the protein, either way, in both replicates (recomputed)
[1] = compound: Cc1ccc(NC(=O)c2ccc(CN3CC[C@H](N(C)C)C3)c(C(F)(F)F)c2)cc1Nc1nccc(-c2cncnc2)n1 [bafetinib]
Procedure, shortened: (§1)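 Aliquots of K562 cells (2×10^6 cells/mL) treated with 10 μM compound for 30 min were heated for 3 min over 48°C-58°C. After pooling and extraction in PBS with 0.5% NP-40 at 4°C, soluble protein from a 21,000xg, 90 min spin was quantified by TMTpro 16plex LC-MS/MS with channel sums equalised. Thermal stability is expressed against control samples, from duplicates, as a log2 fold change.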

[2] = compound: Cc1cccc(CC(=O)N2CCc3c2ccc(-c2cn(C)c4ncnc(N)c24)c3F)n1
Procedure, shortened: as §1

[3] = compound: Cc1cn(-c2cc(NC(=O)c3ccc(C)c(Nc4nccc(-c5cccnc5)n4)c3)cc(C(F)(F)F)c2)cn1 [nilotinib]
Procedure, shortened: as §1

[4] = compound: Cc1nc(Nc2n[nH]c3c2CN(C(=O)N[C@H](CN(C)C)c2ccccc2)C3(C)C)c2sccc2n1
Procedure, shortened: as §1

[5] = compound: Cc1nc(Nc2ncc(C(=O)Nc3c(C)cccc3Cl)s2)cc(N2CCN(CCO)CC2)n1 [dasatinib]
Procedure, shortened: as §1

[6] = compound: Cc1ncc(-c2ccnc(Nc3ccc(S(C)(=O)=O)cc3)n2)n1C(C)C
Procedure, shortened: as §1

[7] = compound: Cn1cc(-c2ccc3c(c2)CCN3C(=O)Cc2cccc(C(F)(F)F)c2)c2c(N)ncnc21
Procedure, shortened: as §1

[8] = compound: Cn1cc(-c2ccc3nnc(C(F)(F)c4ccc5ncccc5c4)n3n2)cn1
Procedure, shortened: as §1

[9] = compound: Cn1cncc1[C@@](N)(c1ccc(Cl)cc1)c1ccc2c(c1)c(-c1cccc(Cl)c1)cc(=O)n2C [tipifarnib]
Procedure, shortened: as §1

[10] = compound: FC(F)(F)c1ccc(/C=C/c2nc(COc3ccc(CCCCn4ccnn4)cc3)co2)cc1 [mubritinib]
Procedure, shortened: as §1

[11] = compound: NC(=O)Nc1cc(-c2cccc(F)c2)sc1C(=O)N[C@H]1CCCNC1
Procedure, shortened: as §1

[12] = compound: NC(=O)c1cnc(N[C@@H]2CCCC[C@@H]2N)nc1Nc1cccc(-n2nccn2)c1
Procedure, shortened: as §1

[13] = compound: NC1(c2ccc(-c3nc4ccn5c(=O)[nH]nc5c4cc3-c3ccccc3)cc2)CCC1
Procedure, shortened: as §1

[14] = compound: Nc1ccccc1NC(=O)c1ccc(CNC(=O)OCc2cccnc2)cc1 [entinostat]
Procedure, shortened: as §1

[15] = compound: O=C(CCCCCCC(=O)Nc1ccccc1)NO [vorinostat]
Procedure, shortened: as §1

[16] = compound: O=C(CCCCCCNC(=O)c1cnc(N(c2ccccc2)c2ccccc2Cl)nc1)NO [citarinostat]
Procedure, shortened: as §1

[17] = compound: O=C(O)c1ccc2c(c1)nc(Nc1cccc(Cl)c1)c1ccncc12 [silmitasertib]
Procedure, shortened: as §1

[18] = compound: O=C1NC(=O)C(c2cnc3ccccn23)=C1c1cn2c3c(cc(F)cc13)CN(C(=O)N1CCCCC1)CC2
Procedure, shortened: as §1

[19] = compound: c1cc(OCCN2CCCCC2)cc(-c2n[nH]c3ccc(-c4nnc[nH]4)cc23)c1
Procedure, shortened: as §1

[20] = compound: NCC(=O)Nc1ccc(-n2nc(C(F)(F)F)cc2-c2ccc3c(ccc4ccccc43)c2)cc1
Procedure, shortened: as §1

Measured: log2 fold change

TMEM268 isoform 3 (UniProt Q5VZI3)
UniProt Q5VZI3, sequence (Q5VZI3 whole entry, looked up): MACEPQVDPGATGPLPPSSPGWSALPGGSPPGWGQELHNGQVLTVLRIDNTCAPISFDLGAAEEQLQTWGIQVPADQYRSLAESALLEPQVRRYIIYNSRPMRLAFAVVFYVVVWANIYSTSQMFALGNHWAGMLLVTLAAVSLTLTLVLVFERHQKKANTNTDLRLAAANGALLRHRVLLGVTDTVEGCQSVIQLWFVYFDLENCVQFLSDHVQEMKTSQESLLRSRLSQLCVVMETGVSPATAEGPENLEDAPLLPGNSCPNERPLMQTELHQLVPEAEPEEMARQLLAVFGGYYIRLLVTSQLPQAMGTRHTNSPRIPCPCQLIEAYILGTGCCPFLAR
inactive: [1] 0.318 | [2] -0.096 | [3] 0.008 | [4] -0.005 | [5] -0.194 | [6] 0.165 | [7] 0.112 | [8] 0.014 | [9] 0.003 | [10] 0.109 | [11] 0.12 | [12] 0.057 | [13] -0.141 | [14] 0.059 | [15] 0.162 | [16] 0.084 | [17] -0.114 | [18] 0.174 | [19] -0.117

UBA6
active: [10] 0.228
inactive: [1] 0.009 | [2] 0.036 | [3] 0.062 | [4] -0.137 | [5] -0.035 | [6] -0.024 | [7] 0.016 | [8] -0.024 | [9] -0.075 | [11] -0.048 | [12] -0.065 | [13] -0.14 | [20] -0.047 | [14] 0.05 | [15] 0.011 | [16] 0.052 | [17] -0.004 | [18] -0.046 | [19] -0.004

TMEM106B (UniProt Q9NUM4)
UniProt Q9NUM4, sequence (Q9NUM4 whole entry, looked up): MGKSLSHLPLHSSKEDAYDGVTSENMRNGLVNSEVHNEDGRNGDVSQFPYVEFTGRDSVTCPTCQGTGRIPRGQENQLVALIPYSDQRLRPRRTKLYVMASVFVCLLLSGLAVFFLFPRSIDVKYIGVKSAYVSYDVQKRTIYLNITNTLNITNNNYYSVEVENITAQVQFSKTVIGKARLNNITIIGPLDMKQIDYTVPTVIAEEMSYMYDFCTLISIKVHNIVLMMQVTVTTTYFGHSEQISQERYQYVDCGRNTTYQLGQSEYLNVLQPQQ
inactive: [1] -0.094 | [2] 0.035 | [3] -0.015 | [4] 0.02 | [5] 0.098 | [6] -0.007 | [7] 0.083 | [9] 0.029 | [10] 0.023 | [11] -0.042 | [12] -0.038 | [13] -0.056 | [20] -0.016 | [14] 0.008 | [15] -0.023 | [16] 0.022 | [17] 0.034 | [18] 0 | [19] 0.046

TMEM184C (UniProt Q9NVA4)
UniProt Q9NVA4, sequence (Q9NVA4 whole entry, looked up): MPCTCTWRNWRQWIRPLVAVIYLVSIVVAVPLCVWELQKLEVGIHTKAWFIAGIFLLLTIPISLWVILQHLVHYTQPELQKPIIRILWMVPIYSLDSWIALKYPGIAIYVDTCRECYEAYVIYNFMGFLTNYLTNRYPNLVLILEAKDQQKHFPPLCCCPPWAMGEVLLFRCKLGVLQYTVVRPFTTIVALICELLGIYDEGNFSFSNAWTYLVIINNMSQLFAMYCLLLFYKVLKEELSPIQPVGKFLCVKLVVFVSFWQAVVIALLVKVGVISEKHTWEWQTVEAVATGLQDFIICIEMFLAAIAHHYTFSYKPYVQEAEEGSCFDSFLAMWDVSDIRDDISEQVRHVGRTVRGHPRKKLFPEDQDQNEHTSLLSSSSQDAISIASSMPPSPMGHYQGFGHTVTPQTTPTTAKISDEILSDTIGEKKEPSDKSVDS
inactive: [1] -0.132 | [2] -0.111 | [3] -0.007 | [4] -0.047 | [5] 0.116 | [6] -0.009 | [7] 0.15 | [8] -0.092 | [10] 0.01 | [11] -0.185 | [12] 0.069 | [20] -0.07 | [14] -0.218 | [15] 0.08 | [16] -0.065 | [17] -0.004 | [18] -0.055 | [19] 0.022
active: [13] -0.401

TMEM179B (UniProt Q7Z7N9)
UniProt Q7Z7N9, sequence (Q7Z7N9 whole entry, looked up): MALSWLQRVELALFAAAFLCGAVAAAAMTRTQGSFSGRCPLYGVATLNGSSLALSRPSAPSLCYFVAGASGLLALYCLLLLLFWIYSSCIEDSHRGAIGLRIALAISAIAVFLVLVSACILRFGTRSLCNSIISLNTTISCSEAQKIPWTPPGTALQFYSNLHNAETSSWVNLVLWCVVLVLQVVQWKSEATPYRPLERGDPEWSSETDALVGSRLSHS
inactive: [1] -0.074 | [2] -0.065 | [3] 0.046 | [4] -0.018 | [6] -0.013 | [7] 0.154 | [8] 0.019 | [9] 0.167 | [10] -0.025 | [11] -0.235 | [12] 0.079 | [13] -0.255 | [14] 0.04 | [15] -0.156 | [16] -0.019 | [17] -0.043 | [18] -0.173 | [19] -0.112

TMEM219 (UniProt Q86XT9)
UniProt Q86XT9, sequence (Q86XT9 whole entry, looked up): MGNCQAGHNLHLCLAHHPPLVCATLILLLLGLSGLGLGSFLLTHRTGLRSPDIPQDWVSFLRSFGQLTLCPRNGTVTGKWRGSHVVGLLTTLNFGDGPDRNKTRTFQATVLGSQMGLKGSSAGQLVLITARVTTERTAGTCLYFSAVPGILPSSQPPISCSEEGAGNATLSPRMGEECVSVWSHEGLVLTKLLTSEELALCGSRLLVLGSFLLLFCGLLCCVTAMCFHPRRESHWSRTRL
inactive: [1] -0.211 | [2] 0.027 | [3] -0.243 | [4] 0.216 | [5] -0.11 | [6] 0.032 | [7] 0.092 | [9] 0.063 | [11] 0.079 | [12] 0.033 | [20] 0.036 | [14] 0.052 | [18] -0.025
active: [15] 0.389

VARS2, A0A0G2JL52
inactive: [1] -0.051 | [2] 0 | [3] -0.043 | [4] 0.012 | [5] 0.009 | [6] 0.003 | [7] 0.037 | [8] -0.021 | [9] -0.01 | [10] -0.049 | [11] 0.013 | [12] -0.01 | [13] -0.087 | [20] -0.062 | [14] 0.028 | [15] 0.106 | [16] 0.006 | [17] -0.005 | [18] -0.048 | [19] -0.017

UBIAD1 (UniProt Q9Y5Z9)
UniProt Q9Y5Z9, sequence (Q9Y5Z9 whole entry, looked up): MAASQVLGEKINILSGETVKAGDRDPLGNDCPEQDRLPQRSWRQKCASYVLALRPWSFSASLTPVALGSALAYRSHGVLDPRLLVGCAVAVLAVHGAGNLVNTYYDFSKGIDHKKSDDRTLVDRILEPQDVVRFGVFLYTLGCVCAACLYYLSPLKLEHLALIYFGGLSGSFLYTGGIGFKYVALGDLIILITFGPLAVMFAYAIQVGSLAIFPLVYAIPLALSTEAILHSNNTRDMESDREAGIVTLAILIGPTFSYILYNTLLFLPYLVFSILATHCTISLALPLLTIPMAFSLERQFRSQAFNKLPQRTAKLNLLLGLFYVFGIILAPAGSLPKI
inactive: [1] -0.004 | [2] -0.022 | [3] 0.074 | [4] 0.004 | [5] 0.176 | [6] -0.004 | [7] 0.052 | [8] 0.006 | [9] 0.003 | [10] -0.144 | [11] -0.089 | [12] 0 | [13] 0.055 | [20] -0.122 | [14] -0.076 | [15] -0.075 | [16] -0.301 | [17] 0.013 | [19] 0.181

TRPT1 isoform 4 (UniProt Q86TN4)
UniProt Q86TN4, sequence (Q86TN4 whole entry, looked up): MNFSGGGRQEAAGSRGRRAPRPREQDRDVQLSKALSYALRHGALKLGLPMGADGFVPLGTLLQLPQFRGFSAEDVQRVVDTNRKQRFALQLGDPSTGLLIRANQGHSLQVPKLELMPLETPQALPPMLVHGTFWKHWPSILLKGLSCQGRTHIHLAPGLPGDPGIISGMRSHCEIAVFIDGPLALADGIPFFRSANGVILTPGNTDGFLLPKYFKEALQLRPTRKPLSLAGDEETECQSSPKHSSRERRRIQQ
inactive: [8] -0.011 | [10] 0.041 | [11] 0.037 | [12] 0.235 | [13] 0 | [14] 0.123 | [16] 0.029 | [17] 0.059 | [19] -0.025
